# In article PMC5540273 (PLoS ONE, 2017):
# What was measured:
# Settings in all cases: concentration: 1 μM, replicates: in singlicate; n = 1
# FYN = tested on: FYN
# GAK = tested on: GAK
# GCN2(Kin.Dom.2,S808G) = tested on: T1, GCN2(Kin.Dom.2,S808G)
# T1 construct: gene EIF2AK4
# GRK1 = tested on: GRK1
# GRK2 = tested on: T2, GRK2
# T2 construct: gene ADRBK1
# GRK3 = tested on: T3, GRK3
# T3 construct: gene ADRBK2
# GRK4 = tested on: GRK4
# GRK7 = tested on: GRK7
# GSK3A = tested on: GSK3A
# GSK3B = tested on: GSK3B
# HASPIN = tested on: T4, HASPIN
# T4 construct: gene GSG2
# HCK = tested on: HCK
# HIPK1 = tested on: HIPK1
# HIPK2 = tested on: HIPK2
# HIPK3 = tested on: HIPK3
# HIPK4 = tested on: HIPK4
# HPK1 = tested on: HPK1
# HUNK = tested on: HUNK
# ICK = tested on: ICK
# IGF1R = tested on: IGF1R
# 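Further: KINOMEscan kinase panel screen.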
SMILES,%Inh (FYN) [%],%Inh (GAK) [%],"%Inh (GCN2(Kin.Dom.2,S808G)) [%]",%Inh (GRK1) [%],%Inh (GRK2) [%],%Inh (GRK3) [%],%Inh (GRK4) [%],%Inh (GRK7) [%],%Inh (GSK3A) [%],%Inh (GSK3B) [%],%Inh (HASPIN) [%],%Inh (HCK) [%],%Inh (HIPK1) [%],%Inh (HIPK2) [%],%Inh (HIPK3) [%],%Inh (HIPK4) [%],%Inh (HPK1) [%],%Inh (HUNK) [%],%Inh (ICK) [%],%Inh (IGF1R) [%]
Cn1cc(-c2ccc3c(c2)CCN3C(=O)Cc2cccc(Cl)c2)c2c(N)ncnc21 [GSK2606590],27,33,43,5,0,0,11,0,5,3,2,0,13,0,13,0,47,4,0,0
O=C(Nc1cccc(-c2nn3ncccc3c2-c2ccnc(Nc3ccccc3)n2)c1)c1c(F)cccc1F [GSK198271],85,31,33,0,0,0,1,0,16,14,0,99.3,0,0,9,28,43,3,0,24
COc1ccc(CNC(=O)NC2CCN(c3ccnc(Nc4ccc(F)cc4)n3)CC2)cc1 [GSK1379788],8,0,0,0,0,57,0,0,2,0,6,0,0,0,9,0,37,14,0,0
O=C(Nc1ccccc1F)NC1CCN(c2ccnc(Nc3ccc(F)cc3)n2)CC1 [GSK1379800],8,0,0,0,0,0,0,0,5,12,9,0,0,0,16,0,34,6,3,10
COc1cccc(NC(=O)NC2CCN(c3ccnc(Nc4cc(OC)c(OC)c(OC)c4)n3)C2)c1 (stereo not shown) [GSK1379763],42,31,4,0,0,15,0,0,0,45,0,0,0,0,85,0,76,0,18,0
COc1cc2c(cc1OCCN1CCNCC1)ncc1c3ccc(C#N)cc3[nH]c21,3,99.3,92.5,3,0,34,88,0,0,26,93.5,3,95.2,99.8,91.9,54,0,0,48,0
Nc1ncc(-c2cccnc2)c2scc(-c3ccc4c(c3)CCN4C(=O)Cc3ccccc3)c12 [GSK683281],32,23,75,0,0,0,22,0,24,29,0,25,20,0,35,0,63,34,8,0
COc1ccc(Nc2nccc(NCCNC(=O)c3cc4ccccc4s3)n2)cc1 [GSK1379896],33,42,3,6,3,0,0,0,7,13,0,15,0,0,22,0,44,13,0,0
COc1ccc(-c2coc3ccc(-c4nnc(SCc5ccc(OC)c(C(F)(F)F)c5)o4)cc23)cc1,3,10,0,19,0,0,0,21,25,4,0,38,12,17,14,0,4,0,7,12
c1ccc(-c2cnc3nccnn23)cc1 [AH20685],50,0,42,0,0,13,0,0,0,0,0,0,0,0,0,0,37,0,0,31
CCCCc1nn2ncccc2c1-c1ccnc(Nc2ccc(N3CCN(C)CC3)cc2)n1 [GW684941],58,91.7,93,0,0,62,16,0,7,5,25,73,24,0,32,71,61,0,17,16
CSc1cccc2c(-c3ccncn3)c(-c3ccc(F)cc3)nn12 [GW514786],17,76,0,6,7,35,100,0,5,9,17,0,9,0,10,32,21,8,0,19
CCn1c(-c2nonc2N)nc2c(C#CC(C)(C)O)nc(OC[C@H](N)c3ccccc3)cc21 [GSK943949],0,0,19,14,11,0,3,30,66,59,22,0,21,0,14,0,30,3,0,0
Clc1ccc(-c2nn3ncccc3c2-c2ccnc(Nc3ccc4c(c3)OCCO4)n2)cc1 [GW829116],0,68,6,0,0,0,0,0,24,0,0,54,14,0,0,0,0,50,0,0
COCCOCCOc1cc2ncc3c4ccc(C#N)cc4[nH]c3c2cc1OC,15,99.3,94.6,29,7,0,83,0,0,0,18,4,90.3,87,87,32,7,0,41,2
CC(=O)Nc1nc2cnc(Nc3cc(NC(=O)c4cccc(C5(C#N)CC5)c4Cl)ccc3C)nc2s1,50,0,19,6,0,14,14,15,0,0,0,53,27,0,0,6,1,12,0,0
Nc1ncnc2c1nc(-c1ccccc1)n2-c1ccccc1 [SKF-97293],0,1,0,36,0,13,13,43,0,40,38,27,7,16,35,9,21,0,19,12
Cc1ccc(C(=O)N2CC[C@@H](O)C2)cc1-n1c(C)cc(OCc2ccc(F)cc2F)c(Br)c1=O,21,0,0,16,0,0,0,0,0,0,0,66,11,0,0,0,0,0,0,0
COc1cc(Nc2nccc(-c3c(-c4cccc(NC(=O)c5c(F)cccc5F)c4)nn4ncccc34)n2)cc(OC)c1OC [GSK327238],97.5,31,69,0,0,0,0,0,11,7,0,96.6,0,0,18,29,82,12,4,95.8
Cc1cccc(Nc2nc(N[C@H]3CCNC3)ncc2C(N)=O)c1.Cl [GSK2197149],43,86,25,0,0,0,78,0,0,0,54,82,21,8,30,0,88,0,0,2
